Each structure is given as a SMILES string. Among all 68,000 compounds or so, about 2,700 (4%) showed an effect of 50% or more. The sample holds strong results, similar compounds and a random draw of the others, so the mix is not that of the screen.

The record followed here is ChEMBL document CHEMBL4513216, “Probing the Open Global Health Chemical Diversity Library for Multistage-Active Starting Points for Next-Generation Antimalarials” (ACS Infect Dis, 2020).

For this test, the system named is Plasmodium berghei. Kind of test: Screen against P. berghei liver stage (PbLuc), transformed with Luciferase, at 2uM. As to conditions: tested at 2 uM. The test is classed as functional, HepG2.
Turning to `O=S(=O)(Cc1ccccc1)c1nnc(N2CCCC2)s1`, the INHIBITION worked out at 44.37%.

Regarding `CCc1ncnc2c1CCN(S(=O)(=O)CC)CC2`, the INHIBITION is given as 1.81%.

Consider `CC(C)NC(=O)CC1[C@H]2CN(C(=O)Cc3ccccn3)C[C@@H]12` (stereo not given in full), for which the INHIBITION turned out to be 33.39%.

Take `c1ccc(-c2noc(C3CCN(CCn4cccn4)CC3)n2)cc1`: the INHIBITION was found to be 43.44%.

Regarding `CC(NC(=O)Cn1cccn1)c1ccc2c(c1)OCCO2` (stereo not given), the INHIBITION came out at 21.39%.

Regarding `CC[C@H]1N(Cc2ccco2)CCC[C@]12CCC(=O)N2C`, the INHIBITION stood at 23.26%.

Consider `Cc1n[nH]cc1CNC1CCN(c2cccc(C(F)(F)F)c2)CC1`, for which the INHIBITION is 78.72%.

As for `CCN1CCC(CNCc2c[nH]nc2C(C)(C)C)C1` (stereo not given), the INHIBITION is 37.68%.

As to `O=C(NCCc1ccccc1)N1CCC(C2OCCO2)CC1`, the INHIBITION was 5.92%.

With `Cc1c(CCC(=O)N2CCCC2c2ccnc(N(C)C)c2)cnn1C` (stereo not given), the INHIBITION was 24.13%.

For the compound `O=C1CN(C(=O)C2CCCCC2)CC(O)CN1Cc1ccc(Cl)cc1` (stereo not given), the INHIBITION came out at 43.15%.

On to `CCc1cnc(CN(C)C2CCN(Cc3nnc(C4CC4)n3C)C2)o1` (stereo not given), for which the INHIBITION came to -11.16%.

`COc1ccc(NC(=O)Cn2ccc3c(=O)n(C)ccc32)cc1OC`: the INHIBITION was found to be 52.61%.

For the compound `COC(=O)CCNC(=O)c1cnc(Cc2ccc(F)cc2)s1`, the INHIBITION came out at -9.47%.

Regarding `O=C(c1ccccc1-c1nnn[nH]1)N1CCOC(C(F)(F)F)C1` (stereo not given), the INHIBITION is recorded as -12.13%.

Take `CC1(C)CNC(=O)c2nc(C3CCN(C(=O)C4CC4)CC3)[nH]c2C1`: the INHIBITION was 33.4%.

`CN(C)C1CCCN(C(=O)NCCC(=O)N2CCCCCC2)C1` (stereo not given): the INHIBITION is given as -17.01%.

Consider `COc1ccc(COCC(O)CNC(=O)c2ccc(C)c(F)c2)cc1` (stereo not given), for which the INHIBITION was -7.11%.

Consider `CC(C)(C)c1cn(C2CCN(C(=O)c3cncnc3)CC2)nn1`, for which the INHIBITION worked out at 40.83%.

Take `Cc1ccc(C2COCCN2C(=O)c2ccc(C)s2)o1` (stereo not given): the INHIBITION was 3.63%.

With `c1sc(C2CCCCC2)nc1CN1CCn2c(nnc2C2CC2)C1`, the INHIBITION is given as 28.65%.

In the case of `Cn1cc(CN2CCc3ccc(=O)n(CC4CC4)c3CC2)cn1`, the INHIBITION is listed as 23.68%.

As for `O=C(Cc1ccc(CO)cc1)N1CCN(CC2CC2)[C@@H]2CS(=O)(=O)C[C@@H]21`, the INHIBITION came to 63.46%.

In the case of `CC(c1nnc(-c2cccs2)o1)N1CCc2cncnc2C1` (stereo not given), the INHIBITION was -9.5%.

As for `CCn1cc(CNc2ccc(F)c(N3CCCS3(=O)=O)c2)cn1`, the INHIBITION is reported as 67.51%.

As for `O=C(COCC1CC1)N1CCCC(n2ccnc2)C1` (stereo not given), the INHIBITION stood at 67.53%.

Regarding `Cc1ccc(NC(=O)NCCCc2n[nH]c(N)c2C#N)cc1`, the INHIBITION was determined as 33.01%.

For `CC(C)OCCC(=O)Nc1c(-c2ccc(F)cc2)ncn1C`, the INHIBITION worked out at 6.47%.

Regarding `CNc1nc2cn(Cc3ccc(Cl)cc3)c(=O)c-2c[nH]1`, the INHIBITION is 16.38%.

Take `Fc1ccc(OCCCN2CCOC(Cn3cncn3)C2)cc1` (stereo not given): the INHIBITION stood at -20.71%.
